# “And” between values parts separate entries of the source, which are not always exact repeats. Identical values can stand only once. Records with an inconclusive call do not appear. Where a call stands in place of a potency, no number is given. The source made the active and inactive calls. Unless noted, calls come from the whole dose curve; as a rule, active = well fitted curve in the direction sought with a large enough effect; inconclusive = small, poorly fitted or top-dose-only effect, or another doubt; inactive = no such curve, though single readings can be large; an effect the other way counts as inactive or inconclusive.
# Experiments:
# [1] = qHTS Assay for Identifying Gametocytocidal Compounds (AID 743244);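 note: actives lower the fluorescent signal which means gametocytes are killed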; conditions: P. falciparum 3D7 stage III-V gametocytes, alamarBlue, 72 h; max response: stronger effect = lower value
# Outline: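 Stage III–V gametocytes of P. falciparum 3D7 were seeded at 20,000 cells/well onto pre-dispensed compounds. After 72 h, 37 °C, 5% CO2, alamarBlue was added for another 24 h.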
# [2] = qHTS assay to identify small molecule inhibitors of chordoma cells - UCH-2 (AID 1259356); note: potency is the fitted concentration of half-maximal effect
# [3] = qHTS assay for small molecule agonists of the antioxidant response element (ARE) signaling pathway measured by Nrf2-dependant transcriptional activity (AID 720636; active = well fitted curve in the direction sought with a large enough effect in the repeat runs; an effect the other way counts as inactive or inconclusive;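 note: HepG2 cells with an ARE-driven luciferase reporter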)
# Outline: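 First, ARE-luc HepG2 cells attached for 6 hr at 37 C in 1% dialyzed FBS medium. Next, compound or DMSO was added and incubated 16 hr. Finally, ONE-Glo reagent was added and luminescence measured after 30 min.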
# [4] = qHTS assay for small molecule antagonists of the retinoid-related orphan receptor gamma (ROR-gamma) signaling pathway - cell viability counter screen (AID 720652; active = well fitted curve in the direction sought with a large enough effect in the repeat runs; an effect the other way counts as inactive or inconclusive;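 note: CHO reporter cells with doxycycline-induced ROR-gamma expression; compound exposure lasted 16 hr before ATP read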)
# Outline: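 ATP-based viability readout in the ROR-gamma reporter CHO cells after 16 hr compound exposure under doxycycline induction.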
# [5] = qHTS assay for small molecule agonists of the antioxidant response element (ARE) signaling pathway measured by Nrf2-dependant transcriptional activity - cell viability counter screen (AID 720653; active = well fitted curve in the direction sought with a large enough effect in the repeat runs; an effect the other way counts as inactive or inconclusive); conditions: ARE-bla HepG2 viability, CellTiter-Glo ATP luminescence, 16 h; stronger effect = lower value
# Outline: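 ARE-bla HepG2 cells treated with compounds for 16 h at 37C; this counter screen measures viability as intracellular ATP by CellTiter-Glo luminescence after 30 min at room temperature.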
# [6] = qHTS assay for cell viability of HEK293 cells (AID 743288); conditions: ATP luminescence (CellTiter-Glo), 18 h; max response: stronger effect = lower value; note: nearly all actives have a fitted effect of over 50% in size; note: potency is the fitted concentration of half-maximal effect
# Outline: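 After 18 h compound exposure at 37 C, parental HEK293 cells (2,000/well) are lysed with CellTiter-Glo and luminescence is read following 30 min at room temperature.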
# [7] = qHTS profiling for inhibitors of Plasmodium falciparum (3D7) proliferation (AID 743322; call rule not given here;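 note: infected erythrocytes exposed to compound for 72 h before lysis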); conditions: P. falciparum 3D7 proliferation; at 28.7 µM (top of the series) unless noted
# Outline: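 Parasite DNA was quantified by SYBR Green I fluorescence (ex 485, em 535 nm) after overnight lysis in saponin/Triton buffer at room temperature. Cultures at 0.3% parasitemia and 2.5% hematocrit were first exposed to compound for 72 h at 37 C; signals were normalised to artemisinin (0.29 uM) and vehicle wells.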
# [8] = qHTS profiling for inhibitors of Plasmodium falciparum (DD2) proliferation (AID 743323; call rule not given here); conditions: lower = more inhibition; at 28.7 µM (top of the series) unless noted
# Outline: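 Parasite DNA quantified by SYBR Green fluorescence (ex 485, em 535 nm) after saponin/Triton lysis and overnight dark incubation. Cultures: 0.3% parasitemia, 2.5% hematocrit, 72 h, 37 C; data scaled between DMSO and 0.29 uM artemisinin.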
# [9] = qHTS profiling for inhibitors of Plasmodium falciparum (HB3) proliferation (AID 743324); conditions: Plasmodium falciparum HB3 blood-stage proliferation; at 28.7 µM (top of the series) unless noted
# Outline: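 SYBR Green fluorescence (485 ex/535 em) of lysed cultures, incubated overnight at room temperature in the dark, quantifies parasite DNA. Infected erythrocytes at 0.3% parasitemia and 2.5% hematocrit were exposed 72 h; values normalized to DMSO and 0.29 uM artemisinin controls.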
# [10] = qHTS assay for cell viability of the p53RE-bla HCT-116 cell line (AID 743292); note: nearly all actives have a fitted effect of over 55% in size
# Outline: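 Quantitative high-throughput format: compounds in DMSO were pinned onto p53RE-bla HCT-116 cells (4,000/well) and incubated 16 h at 37 C. Total intracellular ATP, read by CellTiter-Glo luminescence, reflects viable cell number.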
structure (smiles),measurement,setting,value
CCC(C(=O)NC(N)=O)c1ccccc1 (stereo not given),max response,[1],7.61% (inactive)
same,Potency,[2],inactive
CC[C@H]1OC(=O)[C@H](C)[C@@H](O[C@H]2C[C@@](C)(OC)[C@@H](O)[C@H](C)O2)[C@H](C)[C@@H](O[C@@H]2O[C@H](C)C[C@H](N(C)C)[C@H]2O)[C@](C)(O)C[C@@H](C)CN(C)[C@H](C)[C@@H](O)[C@]1(C)O,Potency,[3],inactive
same,outcome,[4],inactive
same,max response,[5],-20.4% (inactive)
same,max response,[6],-7.47% (inactive)
same,Potency,[2],inactive
O=[N+]([O-])O[C@@H]1CO[C@H]2[C@@H]1OC[C@@H]2O,max response,[1],5.11% (inactive)
same,Potency,[2],inactive
CCCCCCCCCCCCCCCCCCCCCC(=O)Nc1ccn([C@@H]2O[C@H](CO)[C@@H](O)[C@@H]2O)c(=O)n1,max response,[1],-10.3% (inactive)
same,Potency,[2],inactive
O=C(/C=C/c1cccc(F)c1)NC1CC1,max response,[1],-1.6% (inactive)
same,Potency,[2],inactive
CC1(C)[C@@H]2CC[C@@]1(C)[C@H](OC(=O)CSC#N)C2,max response,[1],-3.31% (inactive)
same,Potency,[2],inactive
CC(=O)Oc1cccc(C(=O)O)c1OC(C)=O,max response,[1],10.1% (inactive)
same,Potency,[2],inactive
CN[C@@H]1[C@H](O[C@H]2[C@H](O[C@H]3[C@H](O)[C@@H](O)[C@H](N=C(N)N)[C@@H](O)[C@@H]3N=C(N)N)O[C@@H](C)[C@]2(O)CO)O[C@@H](CO)[C@H](O)[C@H]1O,max response,[1],8.75% (inactive)
same,Potency,[2],inactive
C=C[C@]1(C)C[C@@H](OC(=O)CSCCN(CC)CC)[C@]2(C)[C@H](C)CC[C@]3(CCC(=O)[C@H]32)[C@@H](C)[C@@H]1O,max response,[1],-4.45% (inactive)
CCCCC/C=C\CCC(=O)N[C@H]1[C@H](Oc2c3cc4cc2Oc2ccc(cc2Cl)[C@@H](O[C@@H]2O[C@H](CO)[C@@H](O)[C@H](O)[C@H]2NC(C)=O)[C@@H]2NC(=O)[C@H](NC(=O)[C@@H]4NC(=O)[C@H]4NC(=O)[C@@H](Cc5ccc(c(Cl)c5)O3)NC(=O)[C@H](N)c3ccc(O)c(c3)Oc3cc(O)cc4c3)c3ccc(O)c(c3)-c3c(O[C@H]4O[C@H](CO)[C@@H](O)[C@H](O)[C@@H]4O)cc(O)cc3[C@@H](C(=O)O)NC2=O)O[C@H](CO)[C@@H](O)[C@@H]1O,max response,[1],-6.11% (inactive)
same,Potency,[2],inactive
CCN(CC)CCOCCOC(=O)C(CC)(CC)c1ccccc1,remaining parasite growth % (stronger effect = lower value),[7],90.6%
same,"activity, percent of control",[8],50.9%
same,"remaining proliferation (% of control), lower = more inhibition",[9],65.7%
same,Potency,[2],inactive
CC(=O)Nc1c(I)c(C(=O)N[C@H]2C(O)O[C@H](CO)[C@@H](O)[C@@H]2O)c(I)c(N(C)C(C)=O)c1I (stereo not given in full),max response,[1],5.57% (inactive)
same,Potency,[2],inactive
C=C1CC[C@H](O)C/C1=C\C=C1/CCC[C@]2(C)[C@@H]([C@H](C)CCCC(C)C)CC[C@@H]12,max response,[1],7.84% (inactive)
same,Potency,[2],inactive
Cc1cccc(C)c1Nc1ncccc1C(=O)O,Potency,[2],inactive
CO[C@H]1C[C@@H]2CC[C@@H](C)[C@@](O)(O2)C(=O)C(=O)N2CCCC[C@H]2C(=O)O[C@H]([C@H](C)C[C@@H]2CC[C@@H](OC(=O)C(C)(CO)CO)[C@H](OC)C2)CC(=O)[C@H](C)/C=C(\C)[C@@H](O)[C@@H](OC)C(=O)[C@H](C)C[C@H](C)/C=C/C=C/C=C/1C,max response,[1],-3.38% (inactive)
same,Potency,[2],inactive
O=P(O)(O)CP(=O)(O)O,max response,[1],-3.27% (inactive)
same,Potency,[2],inactive
COc1ccc(C(=O)/C(Br)=C\C(=O)O)cc1,max response,[1],20.3% (inactive)
same,Potency,[2],inactive
C[C@H]1O[C@@H](O[C@H]2[C@@H](O)C[C@H](O[C@H]3[C@@H](O)C[C@H](O[C@H]4CC[C@@]5(C)[C@H](CC[C@@H]6[C@@H]5C[C@@H](O)[C@]5(C)[C@@H](C7=CC(=O)OC7)CC[C@]65O)C4)O[C@@H]3C)O[C@@H]2C)C[C@H](O)[C@@H]1O,Potency,[3],inactive
same,max response,[1],-13.6% (inactive)
same,Potency,[6],126 nM (active) and 50.1 nM (active)
same,Potency,[2],116 nM (active)
Cc1cc(=O)c(C(=O)N[C@@H](C(=O)N[C@@H]2C(=O)N3C(C(=O)O)=C(CSc4nnnn4C)CS[C@H]23)c2ccc(O)cc2)c[nH]1,max response,[1],-4.61% (inactive)
same,Potency,[2],inactive
O=C(O)CCC/C=C\C[C@@H]1[C@@H](/C=C/[C@@H](O)COc2cccc(Cl)c2)[C@H](O)C[C@@H]1O,max response,[1],-3.1% (inactive)
same,Potency,[2],inactive
CN[C@H](CC(C)C)C(=O)N[C@H]1C(=O)N[C@@H](CC(N)=O)C(=O)N[C@H]2C(=O)N[C@H]3C(=O)N[C@H](C(=O)N[C@@H](C(=O)O)c4cc(O)cc(O)c4-c4cc3ccc4O)[C@H](O)c3ccc(c(Cl)c3)Oc3cc2cc(c3O[C@@H]2O[C@H](CO)[C@@H](O)[C@H](O)[C@H]2O[C@H]2C[C@](C)(N)C(O)[C@H](C)O2)Oc2ccc(cc2Cl)[C@H]1O (stereo not given in full),max response,[1],3.65% (inactive) and -0.964% (inactive)
OCCOCCOCCO,Potency,[3],inactive
same,max response,[5],-9.26% (inactive) and -13.2% (inactive)
same,max response,[1],-2.42% (inactive)
same,max response,[6],-2.87% (inactive) and -1.37% (inactive)
same,Potency,[2],inactive
COC1[C@@H](O[C@@H]2O[C@H](C)[C@@H](O[C@H]3C[C@@](C)(O)[C@H](OC(=O)CC(C)C)[C@H](C)O3)[C@H](N(C)C)[C@H]2O)[C@@H](CC=O)C[C@@H](C)[C@@H](O)/C=C/C=C/C[C@@H](C)OC(=O)C[C@H]1OC(C)=O (stereo not given in full),Potency,[2],inactive
S=C=Nc1ccc(N=C=S)cc1,max response,[1],-17.1% (inactive)
same,Potency,[2],inactive
Nc1nc2c(c(=O)[nH]1)N(C=O)C(CNc1ccc(C(=O)N[C@@H](CCC(=O)O)C(=O)O)cc1)CN2 (stereo not given in full),max response,[1],8.32% (inactive)
same,Potency,[2],inactive
CN(C)C(=O)CCSC(SCCC(=O)O)c1cccc(/C=C/c2ccc3ccc(Cl)cc3n2)c1 (stereo not given),Potency,[2],inactive
CCCCC,Potency,[3],inactive
same,outcome,[4],inactive
same,max response,[5],-14.6% (inactive)
same,max response,[1],2.54% (inactive)
same,max response,[6],-0.392% (inactive)
same,outcome,[10],inactive
same,Potency,[2],inactive
C#C[C@]1(O)CC[C@H]2[C@@H]3CCC4=C(CCC(=O)C4)[C@H]3CC[C@@]21C,max response,[1],12.4% (inactive)
same,Potency,[2],inactive
CC/C=C\C/C=C\C/C=C\C/C=C\C/C=C\CCCC(=O)O,max response,[1],-4.05% (inactive)
same,Potency,[2],inactive
C=C1CC[C@H](O)CC1=C/C=C1\CCC[C@]2(C)[C@@H]([C@H](C)/C=C/[C@H](C)C(C)C)CC[C@@H]12,Potency,[2],inactive
CCCC(=O)O,Potency,[2],inactive

# Reference: PubChem BioAssay (NCATS)
